{"source": "PubChem BioAssay (Tox21)", "note": "Inconclusive results are not listed. Unmarked numbers belong to inactive results. The call rests on the fitted dose curve; in most records, active means well fitted cell-killing curve with a large enough effect in the repeat runs; inconclusive means weak or mixed curves, or effect the other way; inactive means flat fitted curve, though single readings scatter. On the % scale 0 is the no-effect control and ±100 the full control effect."}
{"test": "qHTS RealTime-Glo MT Cell Viability Assay in HepG2 cells - 0 hour (AID 1224889); further: nearly all actives have a fitted effect of over 50% in size", "conditions": "RealTime-Glo luminescence; series mostly up to 76.8 µM; activity change, negative = cytotoxicity: at the top concentration", "description": "U.S. Tox21 Program National Center for Advancing Translational Sciences [NCATS] NIH Chemical Genomics Center [NCGC] U.S. Environmental Protection Agency [EPA] National Institutes of Environmental Health Sciences [NIEHS] National Toxicology Program [NTP] U.S. Food and Drug Administration [FDA] Tox21 Assay Overview: Measure of cell viability is critical in the cell-base assay. Analysis of cell viability is necessary for the characterization of cell responses to cytotoxic drugs and environmental stress. A RealTime-Glo MT Cell Viability Assay to monitor cell viability in real time of continues cell culture during 40 hours of compound treatment was used to screen Tox21 10K library compounds in HepG2 cells. The RealTime-Glo MT Cell Viability Assay is a nonlytic, homogeneous, bioluminescent method to measure cell viability in real time using a simple, plate-based method. The assay involves adding NanoLuc luciferase and a cell-permeant prosubstrate to cells in culture. Viable cells reduce the proprietary prosubstrate to generate a substrate for NanoLuc luciferase. This substrate diffuses from cells into the surrounding culture medium, where it is rapidly used by the NanoLuc Enzyme to produce a luminescent signal. The signal correlates with the number of viable cells, making the assay well suited for cytotoxicity studies.\nTox21 Assay Protocol Summary: The mixture of HepG2 cell suspension and reagents were dispensed at 600cells/6 ul/well in 1536-well tissue culture treated black solid bottom plates using a Multidrop dispenser. After the assay plates were incubated at a 37 C/5% CO2 incubator for 5 hours, 23 nL of compounds dissolved in DMSO, positive and negative controls was transferred to the assay plate by a pintool work station. The plates were incubated at 37 C for 40 hours. The luminescence intensity were measured at 0h, 8h, 16h, 24h, 32h and 40h time points using ViewLux plate reader during compound treatment."}
{"compound": "CCCSC(=O)N(CCC)CCC", "activity change, negative = cytotoxicity": "10.3%"}
{"compound": "CC1(C)C(=O)NC(=O)NC1=O", "activity change, negative = cytotoxicity": "6.75%"}
{"compound": "CC(COc1ccc(Oc2ccccc2)cc1)Oc1ccccn1", "note": "(stereo not given)", "activity change, negative = cytotoxicity": "6.29%"}
{"compound": "C=C(C)CN(CC)c1c([N+](=O)[O-])cc(C(F)(F)F)cc1[N+](=O)[O-]", "activity change, negative = cytotoxicity": "-2.9%"}
{"compound": "COC(=O)c1ccccc1S(=O)(=O)NC(=O)Nc1nc(C)cc(C)n1", "activity change, negative = cytotoxicity": "14.5%"}
{"compound": "CCC/C(=N\\OCC)C1=C(O)CC(CC(C)SCC)CC1=O", "note": "(stereo not given)", "activity change, negative = cytotoxicity": "-2.06%"}
{"compound": "CCC(C)(C)c1cc(-n2nc3ccccc3n2)c(O)c(C(C)(C)CC)c1", "activity change, negative = cytotoxicity": "1.18%"}
{"compound": "CC(C)[N+](=O)[O-]", "activity change, negative = cytotoxicity": "3.83%"}
{"compound": "Cc1cccc(C#N)c1", "activity change, negative = cytotoxicity": "6.29%"}
{"compound": "CCN(CC)c1nc(C)cc(OP(=S)(OC)OC)n1", "activity change, negative = cytotoxicity": "-5.21%"}
{"compound": "CC(=O)CCc1ccc2c(c1)OCO2", "activity change, negative = cytotoxicity": "8.76%"}
{"compound": "Nc1ccccc1Cl", "activity change, negative = cytotoxicity": "2.12%"}
{"compound": "CCOP(=S)(OCC)SCSP(=S)(OCC)OCC", "activity change, negative = cytotoxicity": "-12%"}
{"compound": "O=C(N[C@H]1CN2CCC1CC2)c1cc2ccoc2cn1", "activity change, negative = cytotoxicity": "12.6%"}
{"compound": "CCN(Cc1ccc(Cl)nc1)/C(=C/[N+](=O)[O-])NC", "activity change, negative = cytotoxicity": "-1.1% [at 35.3 µM]"}
{"compound": "NC1=NC(=O)C(c2ccccc2)O1", "note": "(stereo not given)", "activity change, negative = cytotoxicity": "5.68% [at 35.3 µM]"}
{"compound": "C=CCC1=C(C)[C@@H](OC(=O)[C@@H]2[C@@H](C=C(C)C)C2(C)C)CC1=O", "activity change, negative = cytotoxicity": "-2.5%"}
{"compound": "N#Cc1ccncc1", "activity change, negative = cytotoxicity": "1.19%"}
{"compound": "CCCCN(CCCCO)N=O", "activity change, negative = cytotoxicity": "5%"}
{"compound": "CCOP(=O)(N=C1SCCS1)OCC", "activity change, negative = cytotoxicity": "4.96%"}
{"compound": "O=C(Nc1ccccc1)N(Cc1ccc(Cl)cc1)C1CCCC1", "activity change, negative = cytotoxicity": "-10.1%"}
{"compound": "CC(Cl)(Cl)[N+](=O)[O-]", "activity change, negative = cytotoxicity": "4.26%"}
{"compound": "CC(C=O)Cc1ccc2c(c1)OCO2", "note": "(stereo not given)", "activity change, negative = cytotoxicity": "8.04%"}
{"compound": "CCCCP(CCCC)CCCC", "activity change, negative = cytotoxicity": "-0.0616%"}
{"compound": "CN1CCN(C(=O)O[C@H]2c3nccnc3C(=O)N2c2ccc(Cl)cn2)CC1", "activity change, negative = cytotoxicity": "-2.22% [at 35.3 µM]"}
{"compound": "CC(N)=S", "activity change, negative = cytotoxicity": "-1.62%"}
{"compound": "CNC(=O)Oc1ccc(N(C)C)c(C)c1", "activity change, negative = cytotoxicity": "3.47%"}
{"compound": "N#CC(O)c1ccccc1", "note": "(stereo not given)", "activity change, negative = cytotoxicity": "1.27%"}
{"compound": "CCNc1nc(NC(C)C)nc(OC)n1", "activity change, negative = cytotoxicity": "-0.64%"}
{"compound": "CCOP(=O)(OCC)OP(=O)(OCC)OCC", "activity change, negative = cytotoxicity": "-4.05%"}
{"compound": "C=CC1CC=CCC1", "note": "(stereo not given)", "activity change, negative = cytotoxicity": "2.98%"}
{"compound": "CCC1(c2ccccc2)C(=O)N=C(O)NC1=O", "note": "(stereo not given)", "activity change, negative = cytotoxicity": "1.33%"}
{"compound": "CCOC(=O)NC(=S)Nc1ccccc1NC(=S)NC(=O)OCC", "activity change, negative = cytotoxicity": "1.38%"}
{"compound": "COc1cc(C[C@@H](C)N)c(OC)cc1C", "activity change, negative = cytotoxicity": "-0.759%"}
{"compound": "ClCCOCOCCCl", "activity change, negative = cytotoxicity": "-3.91%"}
{"compound": "CC1CCC(=O)O1", "note": "(stereo not given)", "activity change, negative = cytotoxicity": "5.67%"}
{"compound": "COc1cc(OC)nc(Oc2cccc(Oc3nc(OC)cc(OC)n3)c2C(=O)O)n1", "activity change, negative = cytotoxicity": "-10.5%"}
{"compound": "Fc1ccc(C2(Cn3cncn3)OC2c2ccccc2Cl)cc1", "note": "(stereo not given)", "activity change, negative = cytotoxicity": "-24.5%"}
{"compound": "CC(C(=O)c1ccccc1)N(C)C", "note": "(stereo not given)", "activity change, negative = cytotoxicity": "2.48% [at 35.3 µM]"}
{"compound": "C[C@H]1CCC[C@H](O)CCCCCc2cc(O)cc(O)c2C(=O)O1", "activity change, negative = cytotoxicity": "-15.3%"}
